Data published in PubChem BioAssay (NCI).
About 79,000 compounds went through this panel and 15% of them were active in at least one assay; those are over-represented in the sample as a whole. Unmarked numbers belong to inactive results. Active and inactive are the calls of the source. Cut-off read from the data, not from the text of the source: active = growth inhibition above about 70%; inactive = the rest.

Tests used:
[1] = NCI Yeast Anticancer Drug Screen. Data for the rad50 strain (AID 155);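 note: 0% = growth of vehicle-only cultures of the same strain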; conditions: S. cerevisiae rad50 strain growth inhibition, stronger effect = higher value
In short: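 Inhibition values express reduced yeast growth in compound-treated cultures relative to vehicle-treated controls.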

[2] = NCI Yeast Anticancer Drug Screen. Data for the mec2-1 strain (AID 157); conditions: S. cerevisiae mec2-1 strain, stronger effect = higher value
In short: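 Compounds were applied to mec2-1 yeast cells. Their growth was then compared with that of vehicle-treated cultures to give growth inhibition.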

[3] = NCI Yeast Anticancer Drug Screen. Data for the sgs1 mgt1 strain (AID 161);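 note: 0% = growth of cultures given vehicle only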; conditions: S. cerevisiae sgs1 mgt1 strain, stronger effect = higher value
In short: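 Compounds are added to genetically altered yeast, and growth is compared with cultures given vehicle alone to give percent inhibition.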

[4] = NCI Yeast Anticancer Drug Screen. Data for the cln2 rad14 strain (AID 165);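 note: 0% = growth equal to vehicle treated cultures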; conditions: S. cerevisiae cln2 rad14 strain, stronger effect = higher value
In short: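 Strain: cln2 rad14 yeast, altered in cell cycle control and DNA damage repair. Read-out: growth inhibition vs vehicle.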

[5] = NCI Yeast Anticancer Drug Screen. Data for the bub3 strain (AID 167); conditions: S. cerevisiae bub3 mutant strain, stronger effect = higher value
In short: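 Steps: expose the mutant yeast strain to compound; grow alongside vehicle-treated cultures; measure growth; express inhibition against the vehicle cultures.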

[6] = NCI Yeast Anticancer Drug Screen. Data for the mlh1 rad18 strain (AID 175); conditions: S. cerevisiae mlh1 rad18 strain growth inhibition, stronger effect = higher value
In short: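 A repair-deficient yeast strain is exposed to test compound, and growth is scored relative to vehicle-treated controls.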

[7] = at 5.0 µM (retest, dose inferred, filed as 0.5)
[8] = at 50.0 µM (retest, dose inferred, filed as 5.0)

SMILES	growth inhibition [1, 7]	growth inhibition [1, 8]	growth inhibition ([1]; at 50.0 µM)	growth inhibition [2, 7]	growth inhibition [2, 8]	growth inhibition ([2]; at 50.0 µM)	growth inhibition [3, 7]	growth inhibition [3, 8]	growth inhibition ([3]; at 50.0 µM)	growth inhibition [4, 7]	growth inhibition [4, 8]	growth inhibition ([4]; at 50.0 µM)	growth inhibition [5, 7]	growth inhibition [5, 8]	growth inhibition ([5]; at 50.0 µM)	growth inhibition [6, 7]	growth inhibition [6, 8]	growth inhibition ([6]; at 50.0 µM)
NC(CCl)=NCC1C2CC3CC(C2)CC1C3 (configuration not stated)	14%	99% (active)	87.9% (active)	11%	99% (active)	90.2% (active)	11%	99% (active)	90.8% (active)	-3%	99% (active)	84.5% (active)	10%	98% (active)	89.2% (active)	19%	99% (active)	89.9% (active)
c1ccc([CH2][Sn]([CH2]c2ccccc2)([S]c2cccc3cccnc23)[S]c2cccc3cccnc23)cc1	67%	24%	94.2% (active)	61%	18%	92.5% (active)	65%	59%	89.6% (active)	17%	-5%	84.5% (active)	61%	30%	93% (active)	46%	16%	93.5% (active)
F[Si](c1ccccc1)(c1ccccc1)c1ccccc1	-3%	75% (active)	62%	3%	87% (active)	25.3%	8%	79% (active)	32.1%	0%	82% (active)	41.6%	-5%	98% (active)	45.6%	10%	94% (active)	79.5% (active)
O=C1C2=C(C(=O)c3cnccc31)C1C=CC2CC1 (configuration not stated)	21%	71% (active)	49.1%	17%	69%	31.2%	25%	78% (active)	10.2%	16%	40%	15.8%	27%	88% (active)	59.9%	40%	94% (active)	90.8% (active)
Cc1cc(C)nc(NS(=O)(=O)c2ccc(Nc3nc(-c4cccc([N+](=O)[O-])c4)cs3)cc2)n1	14%	99% (active)	23.1%	-1%	99% (active)	30.5%	7%	99% (active)	47.6%	-26%	98% (active)	51.9%	34%	99% (active)	75.2% (active)	5%	99% (active)	53%
CCCCCCCCCCCCCCCCC/C=N\NC(=O)CCCC(=O)N/N=C/CCCCCCCCCCCCCCCCC	1%	-3%	98.7% (active)	-4%	-2%	99.1% (active)	-2%	-3%	98% (active)	4%	10%	99% (active)	7%	25%	99.2% (active)	2%	-25%	98.3% (active)
COc1ccc2c(c1)C=C([N+](=O)[O-])C(C1OC(C)(C)OC1C1COC(C)(C)O1)O2 (configuration not stated)	17%	12%	7.3%	22%	24%	65.2%	24%	14%	16.5%	19%	11%	45.1%	48%	43%	0.6%	24%	21%	19.8%
CC1Cc2ccc3c(c2C(c2ccc4c(c2)OCO4)C1C)OCO3 (configuration not stated)	-4%	-16%	-3.7%	3%	-19%	-15.1%	1%	14%	-5.1%	-23%	-14%	-4.7%	-5%	-3%	-3.35%	-11%	26%	8.9%
Cc1c2c(c(C)c3c4c(oc13)CCCC4)C=NCC2	-4%	49%	69.7%	3%	41%	92.8% (active)	-7%	36%	25%	-46%	26%	29.2%	-8%	-78%	50.2%	-5%	45%	80.1% (active)
